Assay outcomes: PubChem BioAssay, National Center for Advancing Translational Sciences (NCATS)
In the library only some 5.3% were active in any assay of this set; here they are far more common.
MARV entry inh: Marburg virus entry inhibition | Marburg virus pseudotyped entry inhibition, cell reporter | Potency, µM (doses to about 37.8 µM), without a hit: at the highest dose activity change, negative = inhibition, usual class: inhibitors | 300,000 compounds, 1.8% hits; calls by dose curve; tested in HEK293 cells
HCV inh: HCV inhibition | Huh7.5.1 HCVcc-Cre infection, luciferase reporter, 44 h | Potency, µM (highest dose often 41.8 µM), inactives show at the top dose activity change, negative = inhibition, hits mostly inhibitors | 340,000 compounds, 3.4% hits | AID 651820; active means well fitted inhibition curve with a large enough effect; inconclusive means small, poorly fitted or top-dose-only effect, or another doubt; inactive means no such curve, though single readings can be large or run the other way
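Infectious HCV cell culture screen: compound-treated cells (1,000/well, pre-plated 4 h) are infected with HCVcc-Cre at roughly 0.5 moi and grown 44 h. Infection is quantified by luciferase signal after 15 min substrate incubation at room temperature.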
VACV mCherry inh: vaccinia inhibition (mCherry reporter). Vaccinia virus mCherry reporter infection, fluorescence. Potency, µM (series often up to 36.5 µM), inactives show top-dose activity change, negative = inhibition, usual class: inhibitors. 310,000 compounds, 0.63% hits. AID 720579; calls by dose curve; tested in A549 cells; further: nearly all actives have a fitted effect of over 35% in size
VACV Venus inh: vaccinia inhibition (Venus reporter); Vaccinia virus Venus reporter expression, fluorescence; Potency, µM (doses to about 36.5 µM), for the others: at the top dose activity change, negative = inhibition, hits mostly inhibitors; 330,000 compounds, 0.46% hits; calls by dose curve; tested in A549 cells; further: nearly all actives have a fitted effect of over 30% in size
FMDV inh: blocks foot and mouth disease virus. FMDV antiviral cell-based qHTS. Potency, µM (highest dose often 57.9 µM), inactives show at the top dose activity change, negative = inhibition, actives largely listed as inhibitors. 410,000 compounds, 1.2% hits; calls by dose curve; tested in HEK293T cells; further: read-out not given here; nearly all actives have a fitted effect of over 45% in size
LASV entry inh: Lassa virus entry inhibition; AID 540256; 300,000 compounds, 1.2% hits; Potency, µM (doses to about 37.9 µM), for the others: top-dose activity change, negative = inhibition, usual class: inhibitors; Lassa virus pseudotype entry inhibition, cell reporter; calls by dose curve; tested in HEK293 cells; further: nearly all actives have a fitted effect of over 50% in size
* hit, by the source's call; [ ] = remark or other dose. On the % scale 0 is the no-effect control and ±100 the full control effect; potency means the concentration at half of the fitted maximal effect.

What do the screens show for `COc1nc(C)ccc1-c1noc(-c2ccccn2)n1`?
MARV entry inh: inconclusive; HCV inh: 6%; FMDV inh: -40%; LASV entry inh: 8.2µM*

What do the screens show for `N#Cc1c(NCCN)nc(NCc2ccccc2)c2c1CCN(Cc1ccccc1)C2`?
MARV entry inh: inconclusive; HCV inh: inconclusive; VACV mCherry inh: -8%; VACV Venus inh: -21%; FMDV inh: -17%; LASV entry inh: 7%

How did COc1ccccc1NC(=O)COc1ccc(CO)cc1Cl do in these assays?
MARV entry inh: 29%; HCV inh: 10µM*; VACV Venus inh: -2%; FMDV inh: 7%; LASV entry inh: 11%

What do the screens show for `O=C(Cn1cnc2cc([N+](=O)[O-])ccc2c1=O)NCCc1ccc(Cl)cc1`?
MARV entry inh: -4%; HCV inh: 14µM*; VACV mCherry inh: -6%; VACV Venus inh: -1%; FMDV inh: -5%; LASV entry inh: -3%

What do the screens show for `CCOC(=O)N1CCc2c(sc3c2C(=O)NC(c2ccc(N(C)C)cc2)N3)C1` (stereo not given)?
MARV entry inh: inconclusive; VACV mCherry inh: -22%[7.34 µM]; VACV Venus inh: -18%[7.34 µM]; FMDV inh: 0%; LASV entry inh: inconclusive

How did Cc1ccc2[nH]cc(C(=O)CCl)c2c1 do in these assays?
MARV entry inh: inconclusive; HCV inh: 25µM*; VACV mCherry inh: inconclusive; VACV Venus inh: -25%; FMDV inh: 11µM*; LASV entry inh: inconclusive

How did CCN(CC(=O)Nc1ccc(OC)c(OC)c1)S(=O)(=O)c1ccc(C)cc1 do in these assays?
MARV entry inh: 0%; HCV inh: inconclusive; VACV Venus inh: -12%; FMDV inh: 13µM*; LASV entry inh: -2%

Results for CCc1ccc(OCCn2c(C3CC(=O)N(Cc4ccc(F)cc4)C3)nc3ccccc32)cc1 (stereo not given) ?
MARV entry inh: inconclusive; VACV mCherry inh: inconclusive; VACV Venus inh: 11µM*; FMDV inh: -41%; LASV entry inh: -21%[46.1 µM]

What do the screens show for `COc1ccccc1NC(=O)C1=C(C)Nc2nnnn2C1c1cc(Br)c(O)c(OC)c1` (stereo not given)?
MARV entry inh: -16%[46.1 µM]; VACV mCherry inh: -12%; VACV Venus inh: 1%; FMDV inh: -11%; LASV entry inh: -1%[46.1 µM]

What do the screens show for `COC(=O)c1cccc(C(=O)N2CCc3c(cnc(C)c3CNC(=O)c3ccsc3)C2)c1`?
VACV mCherry inh: -7%; VACV Venus inh: 13%; FMDV inh: -12%

How did COc1ccc(Oc2c(Cl)cnn(-c3ccc(F)cc3)c2=O)cc1 do in these assays?
MARV entry inh: inconclusive; HCV inh: inconclusive; VACV Venus inh: -8%; FMDV inh: 0%; LASV entry inh: inconclusive

How did CCOc1ccc(Cc2nnc(SCC(=O)c3ccc(OC)cc3)o2)cc1 do in these assays?
MARV entry inh: -24%; HCV inh: 8.9µM*; VACV mCherry inh: inconclusive; VACV Venus inh: -26%; FMDV inh: inconclusive; LASV entry inh: inconclusive

What do the screens show for `CN(C)c1ccc(C(C[N+](=O)[O-])c2c(N)n(C)c(=O)n(C)c2=O)c(F)c1C#N` (stereo not given)?
HCV inh: -8%; FMDV inh: 35µM*

How did CC[C@@H](CC1CCCCC1)C(=O)N(Cc1ccccc1)c1ccccc1 do in these assays?
HCV inh: 10µM*; VACV mCherry inh: inconclusive; VACV Venus inh: -11%; FMDV inh: inconclusive

How did COc1cccc(-c2cc(C(F)(F)F)nc(-n3cc(C)cn3)n2)c1 do in these assays?
HCV inh: 10µM*; FMDV inh: -23%

Results for CCOc1ccccc1N1CCN(CC(O)COC2CCCc3ccccc32)CC1 (stereo not given) ?
MARV entry inh: inconclusive; HCV inh: 11µM*; VACV mCherry inh: inconclusive; VACV Venus inh: -2%; FMDV inh: 25%; LASV entry inh: -3%

How did O=C(NC(=S)NCc1ccccc1)c1ccccc1 do in these assays?
MARV entry inh: -14%[46.1 µM]; HCV inh: -10%; VACV mCherry inh: inactive; VACV Venus inh: -12%; FMDV inh: 35%; LASV entry inh: inconclusive

What do the screens show for `CCOC(=O)Cc1csc(NC(=O)CC)n1`?
MARV entry inh: 3%; HCV inh: 12%; VACV mCherry inh: -2%; VACV Venus inh: 0%; LASV entry inh: 1%

What do the screens show for `N/C(Cc1ccc(Cl)cc1)=N\OC(=O)c1cccc2ccccc12`?
MARV entry inh: inconclusive; HCV inh: 7.1µM*; VACV mCherry inh: -16%; VACV Venus inh: -13%; FMDV inh: inconclusive; LASV entry inh: 12µM*

Results for CC(C)[C@H](NS(=O)(=O)c1cccc(C(F)(F)F)c1)C(=O)OCC(=O)NC(=O)NCc1ccco1 ?
MARV entry inh: inconclusive; HCV inh: 11µM*; VACV mCherry inh: -15%; VACV Venus inh: -11%; FMDV inh: -11%; LASV entry inh: -9%

How did Cn1cc([N+](=O)[O-])c(C(=O)Nc2nc(-c3ccc(Cl)cc3)cs2)n1 do in these assays?
MARV entry inh: inconclusive; HCV inh: 4µM*; VACV Venus inh: 11µM*; FMDV inh: inconclusive; LASV entry inh: inconclusive

Results for COc1cc(OC)c(OC)cc1/C=c1\[nH]c(=O)/c(=C/c2cc(OC)c(OC)cc2OC)[nH]c1=O ?
VACV mCherry inh: -11%; VACV Venus inh: -18%

What do the screens show for `O=C(NCCCCN1CCN(c2cccc(Cl)c2Cl)CC1)c1ccc2c(c1)Cc1ccccc1-2`?
FMDV inh: -12%

What do the screens show for `CCC1(c2ccc(Cl)cc2)NC(=O)N(CC(=O)NCc2ccc(F)cc2)C1=O` (stereo not given)?
MARV entry inh: inconclusive; HCV inh: -1%; VACV mCherry inh: -25%; VACV Venus inh: -25%; FMDV inh: -14%; LASV entry inh: inconclusive

How did O=C(N/N=C/c1ccc(F)cc1)c1sccc1OCc1ccc(F)cc1 do in these assays?
MARV entry inh: 2.2µM*; HCV inh: inconclusive; VACV mCherry inh: inconclusive; VACV Venus inh: inconclusive; FMDV inh: 9%; LASV entry inh: inconclusive

What do the screens show for `COc1ccc(Cl)c(-c2cc(C(=O)Nc3ccc(C)c(NS(C)(=O)=O)c3)[nH]n2)c1`?
VACV mCherry inh: -17%; VACV Venus inh: inconclusive; FMDV inh: inconclusive

Results for Cc1cc(O)c(-c2ccnc3cc(-c4ccccc4)nn23)cc1Cl ?
MARV entry inh: -23%[46.1 µM]; VACV mCherry inh: -5%; VACV Venus inh: -8%; FMDV inh: -15%; LASV entry inh: 3%[46.1 µM]

How did CCOc1ccc(C(=O)Cn2c(=O)n3nc(CCn4nc(C)cc4C)nc3c3cc(OC)c(OC)cc32)cc1 do in these assays?
VACV mCherry inh: 3.5µM*; VACV Venus inh: inconclusive; FMDV inh: -7%; LASV entry inh: 13%[46.1 µM]
